Data published in PubChem BioAssay (NCI).
About 79,000 compounds went through this panel and 15% of them were active in at least one assay; those are over-represented in the sample as a whole. Rule as the data show it: active = growth inhibition above about 70%; inactive = the rest.

Legend:
[1] = NCI Yeast Anticancer Drug Screen. Data for the rad50 strain (AID 155);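 also: 0% = growth of vehicle-only cultures of the same strain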; conditions: S. cerevisiae rad50 strain growth inhibition; at 50.0 µM; hits give high values
Method in brief: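 Growth of the mutant yeast was measured after compound exposure and referenced to vehicle-treated cultures.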

[2] = NCI Yeast Anticancer Drug Screen. Data for the mec2-1 strain (AID 157); conditions: S. cerevisiae mec2-1 strain, at 50.0 µM, hits give high values
Method in brief: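 Readout is yeast growth inhibition, normalised to vehicle-treated controls, in the mec2-1 strain exposed to compound.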

[3] = NCI Yeast Anticancer Drug Screen. Data for the sgs1 mgt1 strain (AID 161);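 also: 0% = growth of cultures given vehicle only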; conditions: S. cerevisiae sgs1 mgt1 strain, at 50.0 µM, hits give high values
Method in brief: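 Compounds are added to genetically altered yeast, and growth is compared with cultures given vehicle alone to give percent inhibition.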

[4] = NCI Yeast Anticancer Drug Screen. Data for the cln2 rad14 strain (AID 165);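 also: 0% = growth equal to vehicle treated cultures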; conditions: S. cerevisiae cln2 rad14 strain, at 50.0 µM, hits give high values
Method in brief: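 Relative to vehicle controls, growth inhibition of compound-treated cln2 rad14 yeast was recorded.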

[5] = NCI Yeast Anticancer Drug Screen. Data for the bub3 strain (AID 167); conditions: S. cerevisiae bub3 mutant strain, at 50.0 µM, hits give high values
Method in brief: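 Whole-cell yeast assay. The mutant strain was incubated with compounds, and growth inhibition was determined by comparison with vehicle-treated cells.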

[6] = NCI Yeast Anticancer Drug Screen. Data for the mlh1 rad18 strain (AID 175); conditions: S. cerevisiae mlh1 rad18 strain growth inhibition; at 50.0 µM; hits give high values
Method in brief: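 Test agents were incubated with a yeast strain of defined genotype (DNA damage repair defect). Inhibition of growth was derived by comparison with vehicle-exposed cultures.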

Measured: growth inhibition

c1ccc(-c2cccc(-c3ccccc3)n2)cc1
inactive: [1] 20.5% | [2] 33.9% | [3] -1.4% | [4] -10.8% | [5] -24.3% | [6] 28.7%

CC[N+](C)(CC)CCOc1ccc(Cc2nc3c([nH]2)c(=O)n(C)c(=O)n3C)cc1
inactive: [1] 8.15% | [2] 5.9% | [3] 13.8% | [4] -4.4% | [5] -9.6% | [6] 19.6%

CC1CC(=O)CC[C@@H]1OCc1ccccc1 (stereo partly specified)
inactive: [1] 5.95% | [2] -17.4% | [3] -5.05% | [4] 19.9% | [5] -8.95% | [6] 16.7%

COc1ccc(CC#N)cc1OC
inactive: [1] 6.5% | [2] -8.3% | [3] -5.6% | [4] -54.8% | [5] -31.4% | [6] -5.2%

COC(O)C(=O)c1c2c(cc3c1CCC3)CCC2 (stereo unspecified)
inactive: [1] 29.1% | [2] 45.8% | [3] 39.3% | [4] 12.3% | [5] 21.1% | [6] 21%

Cc1cn(C2CC(O)C(CO)O2)c(=O)nc1NCc1cccs1 (stereo unspecified)
inactive: [1] 0.8% | [2] 2% | [3] -8.55% | [4] -9.15% | [5] -4.55% | [6] 2.95%

CCCCc1nc2c([nH]1)c(=O)n(C)c(=O)n2C
inactive: [1] 8.1% | [2] -10.9% | [3] 5.2% | [4] 4.85% | [5] -36.5% | [6] 4.25%

Nc1nc2c3nc(Nc4ccccc4)sc3nc(=O)n2c2sc(Nc3ccccc3)nc12
inactive: [1] 1.85% | [2] 1.65% | [3] 2.75% | [4] -4.15% | [5] -20.3% | [6] 2.6%

COC(=O)C1CCC(C)(C(N)=O)C1(C)C (stereo unspecified)
inactive: [1] 16% | [2] 3% | [3] -10.9% | [4] -37.8% | [5] 5.25% | [6] 9.7%

O/N=C/c1nc2ccccc2s1
inactive: [1] 10.2% | [2] 22.8% | [3] -3.65% | [4] -55.6% | [5] -17.6% | [6] 23.8%

O=c1oc2ccccc2c(O)c1[N+](=O)[O-]
inactive: [1] 10.6% | [2] -11.2% | [3] -6.4% | [4] 2.7% | [5] -7.15% | [6] 3.65%

COc1c(Cl)cc([N+](=O)[O-])cc1Cl
inactive: [1] -3.5% | [2] 0.15% | [3] 3.1% | [4] -34.7% | [5] -18.5% | [6] -12.4%

CC(=O)Oc1ccc2c(c1)C(=O)CCCCCC(=O)O2
inactive: [1] 19.2% | [2] 4.2% | [3] 6.85% | [4] -0.25% | [5] -2.4% | [6] -10.8%

O=C(CC(=O)N1N=C(n2ccc3ccccc32)CC1c1ccccc1)Nc1ccccc1Cl (stereo unspecified)
inactive: [1] -13.6% | [2] -13.8% | [3] -3.5% | [4] 29.7% | [5] -2.1% | [6] 5.45%

CN(C)CCC1(C2=CCCC2)CC/C(=C\c2ccc3c(c2)OCO3)C1=O (stereo unspecified)
inactive: [1] 4.85% | [2] -13.7% | [3] -22.2% | [4] 16.4% | [5] -2.55% | [6] 17.5%

CCC(CCc1ccc(OC)c(OC)c1)C(=O)O (stereo unspecified)
inactive: [1] 1.8% | [2] 12.2% | [3] 14.2% | [4] -9.85% | [5] 29.4% | [6] 9.15%

CCOC(=O)CSc1ccnc(=O)[nH]1
inactive: [1] -9.25% | [2] -8.9% | [3] -5.35% | [4] 0.1% | [5] -16% | [6] -31.8%

O=C1CCC2CCC(=O)N12
inactive: [1] 1.25% | [2] -2.2% | [3] -10.3% | [4] 2.1% | [5] -11.2% | [6] 5.65%

CC[C@H](O)[C@H](C)C=C1SCCCS1
inactive: [1] -14.3% | [2] -42.2% | [3] 19.9% | [4] 25.1% | [5] -43.8% | [6] -43.6%

CC(C)=CCC1=C(OC2OC(CO)C(O)C(O)C2O)C(=O)c2ccccc2C1=O (stereo unspecified)
inactive: [1] 15.2% | [2] 15.6% | [3] 11.2% | [4] 6.95% | [5] 6.55% | [6] 5.5%

CSc1nc(N)n2nc(C3CC3)cc2n1
inactive: [1] 5.5% | [2] -10.8% | [3] 16.1% | [4] 21.4% | [5] 15.9% | [6] 3.4%

COC(OC)C1(CCc2ccccc2)NC(=O)N(C)C1=O (stereo unspecified)
inactive: [1] -17.4% | [2] 2.2% | [3] 5.6% | [4] -19.9% | [5] 25.6% | [6] -0.65%

O=C1c2ccccc2C(=O)N1CNc1cccc(Cl)c1
inactive: [1] 6.45% | [2] 13.2% | [3] 9.45% | [4] 10.1% | [5] 4.6% | [6] 22.4%

COC(=O)C(CC12CC3CC(CC(C3)C1)C2)NC(=O)C(N)CC(=O)O (stereo unspecified)
inactive: [1] -42.9% | [2] -30.4% | [3] -23.8% | [4] 15.9% | [5] 14.7% | [6] -24.4%

O=C1c2ccccc2C2CC1c1ccccc12 (stereo unspecified)
inactive: [1] 6.35% | [2] -1.6% | [3] -1.7% | [4] -7.7% | [5] -16.4% | [6] -5.4%

S=c1[nH]ncn1/N=C/c1ccccc1Cl
inactive: [1] 23.6% | [2] 37% | [3] 54.4% | [4] 22.9% | [5] -5.65% | [6] 37.6%

CC(C)(C)c1ccc(C(=O)NCSCC(NC(=O)CCC(N)C(=O)O)C(=O)NCC(=O)O)cc1 (stereo unspecified)
inactive: [1] -10.4% | [2] 1% | [3] -10.7% | [4] -7.75% | [5] 0.85% | [6] 14.8%

CC(=O)/C(=C/n1ccc(=O)[nH]c1=S)C(=O)Nc1ccc(Cl)cc1
inactive: [1] -32% | [2] -7.6% | [3] 4.7% | [4] 11.7% | [5] -20.4% | [6] 3.4%

COc1cc([C@@H]2c3cc4c(cc3[C@@H](Nc3ccc(NC(=O)c5cc(NC(=O)c6cc([N+](=O)[O-])cn6C)cn5C)cc3)[C@H]3COC(=O)[C@H]23)OCO4)cc(OC)c1O
inactive: [1] 34% | [2] 31.6% | [3] 34% | [4] 9.2% | [5] 16.4% | [6] 6.45%

Ic1ccc2c[n+]3ccccc3cc2c1
inactive: [1] -11.7% | [2] 25.9% | [3] 8.85% | [4] -29.8% | [5] 1.75% | [6] -3.95%

CCC1(CCBr)C(=O)NC(=Nc2ccccc2)NC1=O (stereo unspecified)
inactive: [1] 5.6% | [2] -5.8% | [3] 5.9% | [4] -41.1% | [5] 9.9% | [6] -14.3%

OC1OCC(COc2ccc(Cl)cc2)OC1O (stereo unspecified)
inactive: [1] -17.6% | [2] -9.05% | [3] -12.2% | [4] 1.25% | [5] -36.7% | [6] 18.9%

C=CCCCOC(C)=O
inactive: [1] 5.1% | [2] -10.9% | [3] 12.5% | [4] 4% | [5] 11.9% | [6] 1.8%

C/C(=N\N)c1cnc(N)nc1C
inactive: [1] -2.75% | [2] 5.4% | [3] 7.65% | [4] -6.3% | [5] -11.7% | [6] -12.8%

COC(=O)/C(=C\C(=O)c1ccc(Br)cc1)NN=C(c1ccccc1)c1ccccc1
inactive: [1] -20.3% | [2] -1.55% | [3] -3.3% | [4] 4.25% | [5] -20.1% | [6] -20.4%

C=COS(=O)O
inactive: [1] -0.65% | [2] -3.45% | [3] -4.85% | [4] -6.7% | [5] 12.3% | [6] -0.15%

Nc1nc(SCc2ccccc2)c2ncn(Cc3ccccc3)c2n1
inactive: [1] 5.75% | [2] -7.55% | [3] -15.1% | [4] 10.5% | [5] -2.9% | [6] 9.55%

COC(=O)c1ccccc1N=NNc1ccc2c(=O)c3ccccc3[nH]c2c1
inactive: [1] 23.8% | [2] 1.7% | [3] 22.1% | [4] 34.5% | [5] 11.6% | [6] 66%

O=Cc1c2cnc(c1O)CSCCCCSC2
inactive: [1] -9.2% | [2] -3.8% | [3] -10.8% | [4] -45.2% | [5] -16.4% | [6] -1.8%

COc1ccc2nc(N(C)C)cc(N(C)C)c2c1
inactive: [1] -10.6% | [2] 5.6% | [3] -2.4% | [4] -34.8% | [5] 4.6% | [6] -5%

O=C(O)c1ccccc1CC(Cc1ccccc1)C(=O)O (stereo unspecified)
inactive: [1] -14.7% | [2] -3.4% | [3] -10.9% | [4] -8.5% | [5] -12.4% | [6] 14%
